Assay results from PubChem BioAssay (NCATS).
Records with an inconclusive call do not appear. Activity calls are given as the source filed them. The call rests on the fitted dose curve; in most records, active means well fitted inhibition curve with a large enough effect; inconclusive means small, poorly fitted or top-dose-only effect, or effect the other way; inactive means flat fitted curve, though single readings scatter.

experiment: qHTS for Inhibitors of Plasmodium falciparum (GB4) proliferation (AID 504315); further: nearly all actives have a fitted effect of over 50% in size; details: P. falciparum GB4 in erythrocytes, SYBR Green DNA, 72 h; series mostly up to 6.7 µM
Method in brief: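 Erythrocytes infected with P. falciparum line (0.3% parasitemia, 2.5% hematocrit final) incubated with compounds 72 h at 37 °C, 5% CO2; SYBR Green lysis buffer added, fluorescence read next day. Normalized to 0.29 uM artemisinin and DMSO.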
Potency means the concentration at half of the fitted maximal effect.

Potency, active:
O=C1c2ccccc2C(=O)N1CCCC[C@]12Cc3c(ccc4ccccc34)[C@H](O1)c1c(cc(-c3ccccc3)oc1=O)O2 536 nM

Potency, inactive:
CCN1C(=O)[C@@H]2[C@H]3[C@H](O)[C@H](O)CC(=NOCC[C@@H]4C=C[C@H](OC(C)=O)[C@@H](COC(C)=O)O4)[C@@H]3CC[C@H]2C1=O
CSc1nnc2c(n1)C[C@H](c1ccccc1)[C@@H](C)[C@@H](C(=O)N1CCCC1)C2
CCN(CC)CCCN=C1NC(c2cccc(C(F)(F)F)c2)C(C(=O)OC)=C(C)N1CC (stereo not drawn)
CCCCC1=CC2=CC(=O)C(C)(OC(=O)c3cnc4ccccc4n3)C(=O)C2=CO1 (stereo not drawn)
COCCN1C=C2C(=O)C(C)(OC(=O)C3CCCC3)C(=O)C(c3ccccc3)=C2C=C1CCCC(=O)OC (stereo not drawn)
C#CCCOC(=O)N1C2=NC(C(=O)OC)=C(C(=O)OC)[C@@H]3N(C)c4ccccc4[C@]23C[C@H]1C(=O)OC
COC(=O)[C@H]1[C@@H](c2cccc(C(F)(F)F)c2)NC(=O)N(Cc2ccccc2)[C@@H]1C
COC(=O)N1C2CC3(C)C=C(C)OC1(C)C3c1ccccc12 (stereo not drawn)
CCCC[C@]12Cc3cc(C#N)ccc3[C@H](O1)c1c(c3ccccc3oc1=O)O2
C=CC[C@@H]1C=C[C@H](ON=C[C@@H](C)[C@H](OCc2ccccc2)C(C)C)[C@H](CO)O1
CCOC(=O)C(c1ccc(OC)c(OC)c1)C1c2ccccc2C=C(C)N1C(=O)OC (stereo not drawn)
C[C@@H]1[C@@H](c2ccccc2)Cc2nc3ccccc3nc2C[C@H]1C(=O)N1CCCC1
